Only some compounds are listed: those with a hit (about 3.2% of all), similar ones and a draw of the others.
VDR inh = Inhibitors of the vitamin D receptor (VDR): qHTS; Potency, µM, most hits filed as inhibitors; Vitamin D3 receptor (Homo sapiens), P11473; actives 0.93% (n = 400,000); VDR-SRC2-3 peptide fluorescence polarization, 2 h; AID 504847, 2011
Target sequence (P11473 whole entry, looked up): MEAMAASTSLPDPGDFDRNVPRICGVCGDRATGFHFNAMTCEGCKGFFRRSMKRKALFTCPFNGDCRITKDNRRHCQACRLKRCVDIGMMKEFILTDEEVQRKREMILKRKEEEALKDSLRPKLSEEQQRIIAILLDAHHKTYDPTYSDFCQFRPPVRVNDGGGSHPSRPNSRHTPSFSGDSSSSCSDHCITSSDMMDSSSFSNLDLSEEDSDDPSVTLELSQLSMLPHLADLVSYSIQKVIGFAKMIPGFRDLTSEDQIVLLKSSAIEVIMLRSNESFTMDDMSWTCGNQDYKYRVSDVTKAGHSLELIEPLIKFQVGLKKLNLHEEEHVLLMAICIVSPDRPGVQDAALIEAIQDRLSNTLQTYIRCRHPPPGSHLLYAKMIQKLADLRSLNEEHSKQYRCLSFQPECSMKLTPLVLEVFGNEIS
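After 23 nl compound addition and a short centrifugation, plates sat for 2 hours at ambient temperature; polarization of fluorescence then indicated loss of VDR binding to peptide SRC2-3.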
USP1-UAF1 inh = Inhibitors of USP1/UAF1: Primary Screen. recombinant USP1/UAF1, Ub-Rhodamine cleavage fluorescence. Potency, µM (series often up to 57.1 µM), usual class: inhibitors. actives 0.23% (n = 390,000). AID 743255, 2014; also: nearly all actives have a fitted effect of over 60% in size
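1 nM enzyme complex + cpd, 15 min RT; start with Ub-Rho 150nM final; kinetic fluorescence ex 480/em 540, 6 reads q60 s. Buffer 50mM HEPES pH 7.8, 0.5mM EDTA, 0.1 mg/ml BSA, 1mM TCEP, 0.01% Tween-20.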
PLK1 PBD inh = qHTS for Inhibitors of PLK1-PDB (polo-like kinase 1 - polo-box domain): Primary Screen; actives 2.8% (n = 360,000); Serine/threonine-protein kinase PLK1 (Homo sapiens), P53350; Plk1 PBD binding of FITC phosphopeptide, fluorescence polarization; Potency, µM, usual class: inhibitors; AID 720504, 2013; also: series mostly up to about 57 µM; nearly all actives have a fitted effect of over 65% in size
USP2a inh = qHTS Assay for Inhibitors of Ubiquitin-specific Protease USP2a Using CHOP2 as the Reporter | USP2 core, Ub-CHOP2 coupled fluorogenic reporter, 485/531 | Potency, µM (doses to about 38.3 µM), usual class: inhibitors | actives 0.01% (n = 330,000)
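USP2 core (10nM final) preincubated 30min RT with compound in 20mM Tris-HCl pH 8.0, 2mM CaCl2, 2mM beta-mercaptoethanol, 0.05% CHAPS; 25nM Ub-CHOP2 plus 25nM reporter substrate added, fluorescence (Ex485/Em531) read after 60min.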
GALK inh = qHTS Assay for Inhibitors of Human Galactokinase (GALK); Purified GALK, Kinase-Glo residual ATP luminescence; actives 0.007% (n = 270,000); P51570; Potency, µM (highest dose often 57.5 µM), hits mostly inhibitors
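Galactose (100 uM) and ATP (35 uM) were turned over by 5 nM GALK for 1 h at RT. Kinase-Glo Plus then converted the remaining ATP into a luminescent signal.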
Coupling enz = qHTS Assay for Inhibitors of Fructose-1,6-bisphosphate Aldolase from Giardia Lamblia: Coupling assay counterscreen. coupling enzyme system counterscreen, AmpLite Red fluorescence. activity change, negative = inhibition, % at 58.2 µM, hits read low. actives 0.67% (n = 290,000); in the data active = activity change below about -30%
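First, compound is pin-transferred into glyceraldehyde-3-phosphate coupling-enzyme reagent at 57.5 uM final and held 10 min at RT. Next, substrate, coupling system and AmpLite Red are added. After 20 min RT, fluorescence (525/598 nm) is read.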
Each line names hits and unclear results; the compound was inactive in the other large screens. Unless noted, calls follow the shape of the dose curve; as a rule, active = well fitted curve in the direction sought with a large enough effect; inconclusive = small, poorly fitted or top-dose-only effect, or another doubt; inactive = no such curve, though single readings can be large; an effect the other way counts as inactive or inconclusive.

O=C(NCC1CCCO1)c1nc(Cn2ccc([N+](=O)[O-])n2)no1 (stereo unspecified)	USP1-UAF1 inh inconclusive
O=C(Cc1ccc(F)cc1)c1ccc(O)cc1O	none
COc1ccc(-n2nc3cc(C)c(NC(=O)Cc4ccc(Cl)cc4)cc3n2)cc1	none (no result: PLK1 PBD inh, USP2a inh, GALK inh, Coupling enz)
CCOc1ccc(NC(=O)c2ccccc2SC)cc1	VDR inh inconclusive, PLK1 PBD inh 19µM
CC[C@]12c3[nH]c4cc(-c5ccco5)ccc4c3CCN1C(=O)[C@@H](CC(=O)NCc1ccco1)C[C@@H]2C(=O)N1CCN(C(=O)C2CC2)CC1	VDR inh inconclusive, PLK1 PBD inh inconclusive (no result: GALK inh, Coupling enz)
Cc1ccc(OCCn2c(Br)nc3c2c(=O)n(C)c(=O)n3C)cc1	Coupling enz -49.9
Cc1cc(C)nc(Nc2n[nH]c(COc3ccccc3)n2)n1	VDR inh inconclusive, PLK1 PBD inh 3.4µM
O=C(Nc1ccc(-c2nc3ccccc3[nH]2)cc1)c1ccccc1NS(=O)(=O)c1ccc(F)cc1	PLK1 PBD inh 27µM
Clc1ccc(OCc2nn3c(-c4ccco4)nnc3s2)cc1	PLK1 PBD inh 23.8µM
Oc1ccccc1/C=N/n1cnn(Cc2ccccc2Cl)c1=S	VDR inh inconclusive, PLK1 PBD inh 4.7µM
O=C(NCCNC[C@@H](O)COc1ccc(O)cc1)N1CCOCC1	none (no result: USP1-UAF1 inh, PLK1 PBD inh, USP2a inh, GALK inh)
O=C(O)c1cc2ccccc2c(Cc2cc3ccccc3c(C(=O)O)c2O)c1O (tested in a mixture with another compound)	VDR inh 14µM (no result: USP1-UAF1 inh, PLK1 PBD inh, USP2a inh, GALK inh)
CCC/C=C1\CCCOC(C(=O)NCc2ccc(C)o2)(C(F)(F)F)C1 (stereo unspecified)	VDR inh inconclusive (no result: USP1-UAF1 inh, PLK1 PBD inh, USP2a inh, GALK inh)
COc1ccc(-c2csc(NC(=O)c3ccccc3NS(=O)(=O)c3ccc(F)c(F)c3)n2)cc1	PLK1 PBD inh 21µM, GALK inh inconclusive
CC(C)n1cc(-c2ccc(Cl)cc2)cc(C#N)c1=O	none
CCn1c2c(c3cc(Cl)ccc31)CCCC2=O	none
CC(C)[C@H](NC(=O)c1ccccc1)C(=O)OCc1nnc(-c2ccccc2)o1	PLK1 PBD inh 27µM
CN(C)c1ccc(/C=C2\C(=O)Nc3ccccc32)cc1	VDR inh inconclusive (no result: USP1-UAF1 inh, PLK1 PBD inh, USP2a inh, GALK inh)
CCCCCNC(=O)C(c1ccnc2ccccc12)n1c(=O)c(-c2ccccc2)nc2ccccc21 (stereo unspecified)	none (no result: VDR inh, USP1-UAF1 inh, USP2a inh, GALK inh, Coupling enz)
CC(C)c1ccc(-c2csc(NC(=O)c3cccs3)c2C(=O)O)cc1	PLK1 PBD inh 34µM
CCOc1ccccc1OCCCC(=O)Nc1nc2ccccc2[nH]1	none
C=CCn1c(SCC(=O)NC2CC2)nnc1-c1cccc(OC)c1	none
COc1ccc(-c2ccc(C(c3c(C)[nH][nH]c3=O)c3c(C)[nH][nH]c3=O)o2)c([N+](=O)[O-])c1	VDR inh inconclusive, USP1-UAF1 inh inconclusive, PLK1 PBD inh 21.2µM, Coupling enz -49.4
COC(=O)C1CCCCN1C(=O)c1ccc2oc(Cc3ccccc3)nc2c1 (stereo unspecified)	none (no result: Coupling enz)
Cn1c(SCC(=O)c2cc(Cl)c(Cl)s2)nnc1-c1ccco1	PLK1 PBD inh 21µM
COC(=O)c1c(NC(=O)Cc2ccccc2)sc2c1C(C(=O)OC)CC2 (stereo unspecified)	PLK1 PBD inh 16.8µM
Cc1cccc(Nc2c([N+](=O)[O-])c(=O)n(C)c3ccccc23)c1	VDR inh inconclusive, PLK1 PBD inh 27µM
O=C(Nc1ccccc1)N(Cc1cccs1)c1ccc(Cl)cc1	none (no result: PLK1 PBD inh, USP2a inh, GALK inh, Coupling enz)
Cc1[nH]c2ccccc2c1C(c1ccncc1)N1CCC(C)CC1 (stereo unspecified)	PLK1 PBD inh inconclusive
CCCC1NC(=O)c2cccnc2-n2c1nc1ccc(C)cc1c2=O (stereo unspecified)	none (no result: VDR inh, USP2a inh, GALK inh, Coupling enz)
CC1CCCN(CCCNC(=O)CN2C(=O)CSc3ccc(S(=O)(=O)N4CCOCC4)cc32)C1 (stereo unspecified)	USP1-UAF1 inh inconclusive
CCS(=O)(=O)C1=NSC2=NC(=O)/C(=C\c3ccc(OS(=O)(=O)c4ccccc4)c(OC)c3)C(=N)N21	VDR inh 50.1µM, PLK1 PBD inh 26.7µM, GALK inh inconclusive
CCN(Cc1ccncc1)Cc1c(O)ccc2ccccc12	PLK1 PBD inh 2.7µM, Coupling enz -33
N#C/C(=C\c1cccs1)C(=O)c1ccccc1Cl	VDR inh 35µM, PLK1 PBD inh 1.5µM
O=C(Nc1ccc2c(c1)Cc1ccccc1-2)c1ccco1	none
O=C(NCCS(=O)(=O)c1ccc(Br)cc1)c1ccc(F)cc1	none
COc1ccc(-n2c(Cc3ccccc3)nnc2SCC(=O)N2CCCc3ccccc32)cc1	none
COc1cccc(-n2c(C)cc(/C=C3/C(=N)N4C(=NC3=O)SN=C4S(C)(=O)=O)c2C)c1	USP1-UAF1 inh inconclusive, PLK1 PBD inh 18.9µM
O=C(CSc1nnc2ccccn12)NC(=O)c1ccccc1	none (no result: GALK inh, Coupling enz)
O=S1(=O)CC(N2CCN(CCO)CC2)CN1Cc1ccc(F)cc1 (stereo unspecified)	none (no result: VDR inh, USP1-UAF1 inh, USP2a inh, GALK inh, Coupling enz)
CC(=O)N1CCc2c(sc(NC(=O)c3ccc([N+](=O)[O-])o3)c2C#N)C1	VDR inh inconclusive, PLK1 PBD inh 24µM
Cc1ccc(C(=O)CSc2nnc(-c3ccccc3N)n2C)cc1	none
Cc1cc(NC(=O)CSc2nnc(C3COc4ccccc4O3)o2)no1 (stereo unspecified)	none
C[C@H](NC(=O)c1nc[nH]c1C(=O)N[C@@H](Cc1ccccc1)C(=O)OC(C)(C)C)C(=O)OCc1ccccc1	none (no result: GALK inh)
Cc1ccnc(NC(c2ccccc2O)c2oc(CO)cc(=O)c2O)c1 (stereo unspecified)	PLK1 PBD inh inconclusive, Coupling enz -33
COc1cccc2c1C(=O)c1c(O)c3c(c(O)c1C2=O)C[C@@](O)(C(=O)CO)C[C@@H]3O[C@H]1C[C@H](N)[C@H](O)[C@H](C)O1	USP1-UAF1 inh 32µM, PLK1 PBD inh inconclusive, USP2a inh inconclusive, Coupling enz -40 (no result: GALK inh)
COc1ccc(C2c3ccc4ccccc4c3Oc3ncn(CCN4CCOCC4)c(=N)c32)cc1OC (stereo unspecified)	none
O=c1oc2c(O)cccc2cc1-c1nc2ccccc2[nH]1	PLK1 PBD inh 1.9µM, USP2a inh inconclusive (no result: GALK inh)
Cc1ccc2c(c1C)NC(C(=O)O)C1CC=CC21 (stereo unspecified)	USP1-UAF1 inh inconclusive, PLK1 PBD inh 18.9µM
CCCNC(=O)CCn1c(=S)oc2ccccc21	VDR inh inconclusive, PLK1 PBD inh 11.9µM
